Sampled rows, rich in hits. Any-hit rate of the full collection: about 2.8%.
IP6K1 inhibitor – Primary qHTS assay for small molecule inhibitors of Inositol hexaphosphate kinase 1 (IP6K1); Inositol hexakisphosphate kinase 1 (Homo sapiens), Q92551; IP6K1 kinase, ADP-Glo luminescence, 2 h; hits give low values; activity change, % (series mostly up to about 58 µM); hit rate 0.81% among 140,000; AID 1645851, 2021; in the data active means activity change below about -25%; further: on the % scale 0 is the no-effect control and ±100 the full control effect
Target sequence (Q92551 whole entry, looked up): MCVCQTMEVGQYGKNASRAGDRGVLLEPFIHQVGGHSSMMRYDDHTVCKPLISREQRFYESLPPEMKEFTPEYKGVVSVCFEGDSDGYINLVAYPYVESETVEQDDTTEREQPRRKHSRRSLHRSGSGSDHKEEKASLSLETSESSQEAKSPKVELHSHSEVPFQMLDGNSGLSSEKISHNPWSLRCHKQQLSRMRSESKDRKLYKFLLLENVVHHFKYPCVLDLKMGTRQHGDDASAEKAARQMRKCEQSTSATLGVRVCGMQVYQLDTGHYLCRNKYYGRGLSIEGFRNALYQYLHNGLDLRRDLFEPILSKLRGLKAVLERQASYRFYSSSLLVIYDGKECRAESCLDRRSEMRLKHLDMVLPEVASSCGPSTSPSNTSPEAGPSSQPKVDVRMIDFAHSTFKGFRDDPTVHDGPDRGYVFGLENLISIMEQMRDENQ
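ADP-Glo luminescence measures ADP made by human IP6K1 during a 2 h RT reaction with ATP/IP6 (mix at 1.3 mM/130 uM); top library doses 57.5 and 19.1 uM final.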
KDM5B inhibitor – Primary screen for KDM5B Histone Demethylases FDH-coupled qHTS. Lysine-specific demethylase 5B (Homo sapiens), Q9UGL1. KDM5B demethylase, FDH-coupled NADH fluorescence (FDH is formaldehyde dehydrogenase). Potency, µM (top dose mostly 57.7 µM), most hits filed as inhibitors. hit rate 2.6% among 220,000; active means well fitted inhibition curve with a large enough effect; inconclusive means small, poorly fitted or top-dose-only effect; inactive means no such curve, though single readings can be large or run the other way; further: potency means the concentration at half of the fitted maximal effect; 0% is about no effect; nearly all actives have a fitted effect of over 70% in size
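Coupled FDH/NAD⁺ fluorescence readout. KDM5BΔAP 200 nM final; compound titration, 10 min RT preincubation; substrate mix 12.5 µM H3K4me3, 25 µM 2-OG, 50 µM Fe(II), 100 µM ascorbate, 0.25 mM NAD⁺, 0.25 U/mL FDH; ΔRFU over 30 min.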
An asterisk follows results filed as active; i = inactive; ? = inconclusive; / = not tested or not shown.

SMILES | IP6K1 inhibitor | KDM5B inhibitor
O=C(CCC1CCCC1)NCc1nnc2cc(-c3nc(C4CC4)no3)ccn12 | 16.8 | 11.2µM*
CN1CCCCC1CCNC(=O)c1ccc(N2CCOCC2)nc1 (stereo unspecified) | 2.9 | i
Cc1cc(C)cc(C(=O)NCc2nnc3cc(-c4nc(C5CC5)no4)ccn23)c1 | 14.2 | i
Cc1cn2nc(C(=O)NCc3cccc(C(F)(F)F)c3)cc2c(N2CCSCC2)n1 | 5.6 | 28.2µM*
Cc1ccc(-c2ccccc2CN2CCN(C(=O)C(C)(C)C)CC2)cc1Cl | -3.1 | /
NC(=O)CO[C@@H]1CO[C@H]2[C@@H]1OC[C@@H]2NC(=O)Nc1ccccc1 | -0.6 | i
Cc1cc(C(=O)N[C@H]2[C@H](O)[C@H](O)C[C@@H]2c2ccc(N3CCOCC3)nc2)n(C)n1 | -1.8 | ?
Cc1cc(C)c2nc(N3CCN(C(=O)CCS(=O)(=O)c4ccccc4)CC3)sc2c1 | / | i
COc1ccc(CN2C(=O)C(O)(CC(=O)c3ccccc3OC)c3ccccc32)cc1OC (stereo unspecified) | / | i
CC(NC(=O)c1nn(Cc2ccccc2)c(=O)c2ccccc12)c1ccco1 (stereo unspecified) | / | i
Cc1ccc2occ(C3CC(=O)Nc4c3c(C)nn4-c3ccc(=O)[nH]n3)c(=O)c2c1 (stereo unspecified) | / | i
CC(=O)c1c(C)[nH]c(C(=O)NOCc2ccccc2)c1C | / | i
O=C1Nc2ccc(-c3ccc4c(c3)OCO4)cc2C(=O)N2CCN(C(=O)c3cccs3)C[C@@H]12 | -17.5 | 28.2µM*
Cc1ccc(C)c(NC(=O)CSc2nccn2Cc2ccccc2Cl)c1 | / | i
Fc1ccc(CCNc2nccc(-c3cccnc3)n2)cc1 | 2.1 | ?
Fc1ccc(-c2cnc3n2C[C@H](CN(Cc2ccccc2)Cc2ccccc2)OC3)cc1 | -10.1 | i
O=c1[nH]c(C2CCCN(Cc3ccc(-c4cccs4)cc3)C2)nc2ccc(F)cc12 (stereo unspecified) | 5.2 | ?
COc1cc(Cl)ccc1C(=O)NCc1nnc2c(-c3nc(C4CC4)no3)cccn12 | -0.9 | i
COc1ccc(CCNC(=O)c2cc(-c3cccc(C(F)(F)F)c3)c3nncn3n2)cc1 | 5.4 | /
COCCNC(=O)C1CCCN(Cc2ccncc2)CCC(=O)NCC1 (stereo unspecified) | -6.1 | ?
Cc1ccc(C2=NC3(CCN(C(=O)c4ccsc4)CC3)ON2)cc1 | -7.7 | i
CC(C)c1cc(CN(C)Cc2cn[nH]c2-c2ccc(F)cc2)no1 | 1.1 | 28.2µM*
COc1ccc(-c2ccnc3nc(CCc4ccccc4)nn23)cc1OC | -15.1 | 22.4µM*
O=C(NCc1nnc2n1CCC2)c1ccc2nc(-c3ccc(F)cc3)cn2c1 | 11.0 | 31.6µM*
FC(F)(F)C1CN(c2ccc3cc(Cl)ccc3n2)CCO1 (stereo unspecified) | -6.3 | 14.1µM*
SMILES | IP6K1 inhibitor | KDM5B inhibitor
Cn1cnc2cc(-c3cccc(C(F)(F)F)c3)cc(C(=O)NCc3cccnc3)c21 | -6.9 | ?
CCCCCC(=O)N1[C@@H](c2ccco2)[C@@H](C(=O)O)C[C@]12CCCCN(CCOC)C2=O | -5.1 | /
CC(=O)N[C@@H]1Cc2ccccc2[C@H]1NC(=O)CCc1cc2n(n1)CCCNC2 | -4.5 | i
c1coc(CNC23CC4CC(CC(C4)C2)C3)c1 | / | i
COc1nc2nc(CCc3ccccc3)n(C)c2cc1-c1ccncc1 | 14.5 | ?
O=C(NCCc1ccc(Cl)cc1)C1CCCN1C(=O)c1cccc(-c2cccnc2)c1 (stereo unspecified) | 4.8 | /
Cn1nc(C(=O)OCc2nc(-c3ccc(Br)cc3)no2)c2ccccc21 | / | i
COc1cc(CC(=O)NC2CCC(C)CC2)ccc1C (stereo unspecified) | / | i
O=C(c1ccccc1)N1CCCC2(CN[S+](=O)([O-])c3cccnc3N2)C1 (stereo unspecified) | -2.8 | /
COc1cccc(CN[C@H]2[C@H](O)[C@H](O)C[C@@H]2c2ccc(N3CCOCC3)nc2)c1 | -0.5 | 35.5µM*
CCOCc1nc(C2CCCN2C(=O)Nc2ccsc2C(=O)OC)no1 (stereo unspecified) | -4.6 | i
COc1ccc(S(=O)(=O)N2CCC(C(=O)Nc3ccccc3Cl)CC2)c2cccnc12 | / | i
COC(=O)c1sc2cccc(F)c2c1S(=O)(=O)N1CCN(c2cccc(Cl)c2)CC1 | / | i
Cc1cc(=O)n(CC(=O)Nc2cccc(C(C)C)c2)c(N2CCc3ccccc3C2)n1 | 26.1 | 22.4µM*
CCc1noc(-c2cccn3c(CNC(=O)c4cccnc4)nnc23)n1 | 11.6 | 31.6µM*
O=C(CSc1n[nH]c(-c2cccc(Br)c2)n1)c1ccc(Cl)cc1 | / | i
CN1CCOc2c(C(=O)NCCc3cnc[nH]3)cc(-c3ccccc3F)cc21 | -8.9 | 31.6µM*
O=C(c1ccc(C(F)(F)F)cc1)N1CCC(C(=O)N2CCC(c3nc4ncccc4[nH]3)C2)CC1 (stereo unspecified) | -1.7 | /
COc1ccc(C(=O)N[C@@H]2CN(c3ncccn3)C[C@H]2CO)cc1F | 4.4 | ?
CN1Cc2cccn2CC1CNC(=O)c1ccccc1 (stereo unspecified) | -4.4 | 28.2µM*
COc1ccc(C(C)NC(=O)C2CCN(C(=O)c3ncn4c3COC(c3ccccc3)C4)CC2)cc1 (stereo unspecified) | 4.4 | i
COCCNC(=O)c1cc(Br)cn2ccnc12 | -5.4 | 39.8µM*
O=C1Nc2ccccc2CC12CN(CC1CCCC1)C2 | 0.6 | i
CCNC(=O)N1CCc2c(sc3ncnc(N(C)C)c23)C1 | -1.5 | i
Cc1c(CN2CCCC23CCN(c2ccc(C(F)(F)F)cn2)CC3)cc(C#N)n1C | 8.3 | ?
SMILES | IP6K1 inhibitor | KDM5B inhibitor
Cc1ccccc1-c1cc(C(=O)NCc2cccnc2)c2c(c1)N(C)CCO2 | -17.5 | 35.5µM*
CC1CC(=O)Nc2cc(S(=O)(=O)NCc3cccs3)ccc2S1 (stereo unspecified) | / | i
CC(NC(=O)c1occc1-c1ccccc1)c1ccco1 (stereo unspecified) | / | i
O=C1c2cc(N3CCOCC3)nc(-c3ccccc3)c2CN1Cc1ccccc1 | 10.8 | 31.6µM*
CCc1ccc(NC(=O)N2CCc3c(c4ccccc4n3C)C2)cc1 | -2.3 | 28.2µM*
CC(C)c1noc(-c2cccn3c(CNC(=O)C4CCCC4)nnc23)n1 | 9.5 | ?
Cc1ccc(Nc2ccnc(N3CCC(C(=O)Nc4ccccc4Cl)CC3)n2)cc1 | 8.2 | /
CCCc1noc(-c2cccn3c(CNC(=O)c4cc(Cl)ccc4F)nnc23)n1 | 12.0 | 22.4µM*
Cn1cnc(C(=O)N[C@@H]2[C@@H](Cc3ccccc3)[C@H]3OCC[C@@H]23)c1 | 26.0 | i
COc1ccc(-c2cn(C)c(=O)n3cc(CN4CCNC(=O)C4)nc23)cc1 | -5.1 | 28.2µM*
O=c1c2cc(Cl)cc(Cl)c2ncn1Cc1ccc(F)cc1Cl | / | i
O=C(c1cc2n(n1)CC(c1ccc3c(c1)OCO3)OC2)N1CCCC1 (stereo unspecified) | -15.4 | 28.2µM*
Cc1ccccc1C(=O)Nc1ccc2oc(-c3ccccc3C)cc(=O)c2c1 | / | i
Cc1ccc(CN2CCC(Oc3ccc4ncccc4c3)(C(=O)O)CC2)o1 | -12.7 | ?
Cn1ccc(NC(=O)c2ccc3c(c2)C2(CCN(CC4CC4)C2)CN3Cc2ccccc2)n1 (stereo unspecified) | 13.5 | ?
O=C(NCc1ccccn1)c1ccc(C2CCCCC2)cc1 | / | i
